In the supplement of paper PMC9877034:
Counter-ions that a name gives are not always drawn. Whole data set: some 1,000 compounds, median “cFRET/donor change relative to DMSO, normalised to beta-lapachone positive control (supercomplex I-IV assembly)” near 0.18, cut for the lowest 2% near -1. The entries come from a sample that favours the lowest values as a whole.

What follows are molecules tested on C2C12 (NDUFB8-AcGFP / COX8A-DsRed-Monomer FRET reporter) (assay: cFRET/donor change relative to DMSO, normalised to beta-lapachone positive control (supercomplex I-IV assembly) (fraction of beta-lapachone effect); higher = more respiratory supercomplex assembly). Settings: 40 µM; 24 h.
Method: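 Cells were treated with 40 uM compound for 24 h and imaged on an IN Cell Analyzer 6000. Corrected FRET was divided by donor signal (cFRET/donor) and measured in two replicate experiments. The score is (mean cFRET/donor of compound - mean DMSO) / (mean beta-lapachone 40 uM - mean DMSO). Compounds flagged for prominent cell death, abnormal morphology or decreased cell number were excluded.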
Molecule `Cc1c2ccncc2c(C)c2c1[nH]c1ccccc12` [Ellipticine] has a cFRET/donor change of -2.44.
In the case of `NC(CCP(=O)(O)O)C(=O)O` (racemic) [(±)-2-Amino-4-phosphonobutyric acid], the cFRET/donor change was 0.0445.
`CN1CCC[C@@H]1Cc1c[nH]c2ccc(Nc3ncccc3[N+](=O)[O-])cc12` showed a cFRET/donor change of 0.0254.
Molecule `C#CCN[C@H](C)Cc1ccccc1` [R-(-)-Desmethyldeprenyl hydrochloride] has a cFRET/donor change of -0.331.
`C[N+](C)(C)CC#CCOC(=O)Nc1cccc(Cl)c1` showed a cFRET/donor change of 0.565.
